Source: PubChem BioAssay (National Center for Advancing Translational Sciences (NCATS))
WRN helicase inh: blocks human WRN helicase; Q14191; Potency, µM (doses to about 114 µM), inactives show top-dose activity change, negative = inhibition, usual class: inhibitors; AID 651768; WRN helicase unwinding, fluorescent forked duplex, kinetic; 360,000 compounds, 0.46% hits; also: potency is read from the fitted curve at half-maximal effect; % is scaled to controls: 0 for no effect and ±100 for the full control effect; nearly all actives have a fitted effect of over 55% in size
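Screening of the MLSMR collection measured strand separation of a quenched forked DNA duplex (100 nM) by 20 nM WRN with 2 mM ATP, all final. Compounds were preincubated with enzyme 15 min at room temperature.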
Pol eta inh-1: blocks human DNA polymerase eta activity. Q9Y253. recombinant Pol eta, fluorescent DNA replication assay. Potency, µM (top dose mostly 114 µM), for the others: at the highest dose activity change, negative = inhibition, actives largely listed as inhibitors. 390,000 compounds, 1.2% hits. AID 588591; also: potency is read from the fitted curve at half-maximal effect; % is scaled to controls: 0 for no effect and ±100 for the full control effect
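Pol eta (10 nM) was preincubated with compounds for 15 min at room temperature, after which fluorescent replication substrate (50 nM final) was added to start the reaction. Fluorescence was read kinetically at 0 and 10 min.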
Pol iota inh: blocks human DNA polymerase iota activity; Pol iota fluorescent replication assay, 10 min; Potency, µM (titrated, usually from 115 µM), for the others: at the highest dose activity, negative = inhibition, hits mostly inhibitors; 390,000 compounds, 1% hits; also: potency is read from the fitted curve at half-maximal effect
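Pol iota at 10 nM preincubated 15 min with compounds at room temperature; reaction started with fluorescent substrate, 50 nM final. Fluorescence read kinetically at 0 and 10 min; buffer-only wells as negative control.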
FEN1 inh: human FEN1 inhibition. P39748. Recombinant FEN1 flap cleavage, fluorescence, 15 min. Potency, µM (titrated, usually from 114 µM), for the others: at the top dose activity change, negative = inhibition, hits mostly inhibitors. 390,000 compounds, 0.35% hits; also: potency is read from the fitted curve at half-maximal effect; % is scaled to controls: 0 for no effect and ±100 for the full control effect; nearly all actives have a fitted effect of over 65% in size
Target sequence (P39748 whole entry, looked up): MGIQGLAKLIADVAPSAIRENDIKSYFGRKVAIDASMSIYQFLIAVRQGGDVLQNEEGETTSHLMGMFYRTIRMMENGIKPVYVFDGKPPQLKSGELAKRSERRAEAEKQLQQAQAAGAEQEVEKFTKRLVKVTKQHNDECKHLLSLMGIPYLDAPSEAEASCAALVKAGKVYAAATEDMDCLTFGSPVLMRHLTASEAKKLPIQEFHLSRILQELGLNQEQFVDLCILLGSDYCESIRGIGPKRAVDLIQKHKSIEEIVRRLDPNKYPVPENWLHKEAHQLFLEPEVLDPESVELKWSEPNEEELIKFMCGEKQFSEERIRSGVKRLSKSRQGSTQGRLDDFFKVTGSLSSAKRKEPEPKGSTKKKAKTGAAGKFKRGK
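In this screen, 50 nM flap DNA substrate was added to 10 nM FEN1 pretreated with compound for 15 min at room temperature; cleavage was followed with reads at 0 and 15 min, and Hill fitting gave concentration–response parameters.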
Pol kappa inh-1: DNA polymerase kappa (human) inhibition; Q9UBT6; 400,000 compounds, 0.53% hits; purified Pol kappa, fluorescent DNA synthesis assay, 10 min; AID 588579; Potency, µM (titrated, usually from 107 µM), inactives show top-dose activity, negative = inhibition, actives largely listed as inhibitors; also: potency is read from the fitted curve at half-maximal effect; % is scaled to controls: 0 for no effect and ±100 for the full control effect
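Pol kappa 10 nM + cpd, 15 min RT; start w/ substrate 50 nM final; fluorescence kinetic read, 0 and 10 min. Neg ctrl: buffer, no enzyme.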
POLB inh: DNA polymerase beta (human) inhibition. P06746. Pol beta primer extension/strand displacement, fluorescence kinetic. Potency, µM (titrated, usually from 114 µM), inactives show at the top dose activity change, negative = inhibition, most hits filed as inhibitors. 340,000 compounds, 1.3% hits. AID 485314; also: potency is read from the fitted curve at half-maximal effect; % is scaled to controls: 0 for no effect and ±100 for the full control effect
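Kinetic readout of DNA synthesis with strand displacement by Pol beta. Compound and 10 nM enzyme sit 15 min at room temperature; 50 nM substrate starts the reaction, read immediately and at 10 min.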
GALK inh confirm: confirmation of human galactokinase (GALK) inhibitors. 150 compounds, 70% hits. purified GALK, Kinase-Glo ATP depletion luminescence. Potency, µM (titrated, usually from 115 µM), inactives show at the highest dose activity, negative = inhibition, actives largely listed as inhibitors. shares compounds with Pol eta inh-1
GALK redox cs: redox cycling activity in phenol red-HRP assay; shares compounds with Pol eta inh-1; Phenol red-HRP H2O2 redox cycling, absorbance 600 nm; Potency, µM (titrated, usually from 115 µM), for inactives: at the top dose activity change, negative = H2O2 signal, usual class: inhibitors; 150 compounds, 40% hits; AID 2035
HEK293 tox: counter-screen for GALK inhibitors: HEK293 cell cytotoxicity; shares compounds with Pol eta inh-1; HEK-293 viability, ATP luminescence (CellTiter-Glo), 24/48 h; Potency, µM (titrated, usually from 46.1 µM), inactives show at the top dose activity change, negative = cytotoxicity, hits mostly inhibitors; 170 compounds, 10% hits; AID 2547; also: potency is read from the fitted curve at half-maximal effect; % is scaled to controls: 0 for no effect and ±100 for the full control effect
Pol kappa inh-2: confirmation of human DNA polymerase kappa inhibitors | shares compounds with Pol eta inh-1 | purified Pol-kappa, fluorescent strand-displacement substrate | Potency, µM, usual class: inhibitors | 920 compounds, 76% hits | AID 720501; also: potency is read from the fitted curve at half-maximal effect
Pol eta inh-2: Pol eta (human) inhibition, cherry-pick confirmation; 2,600 compounds, 64% hits; AID 720502; shares compounds with Pol eta inh-1; Potency, µM, usual class: inhibitors; Pol eta primer extension, TAMRA/BHQ fluorescence, 10 min; also: potency is read from the fitted curve at half-maximal effect
The depositor's hits bear a star; u = inconclusive; x = not tested or not shown; [ ] = remark or other dose. Shown are actives, neighbours in structure and some others; about 2.4% of the full set was active somewhere. Calls follow the shape of the dose curve; as a rule, active = well fitted curve in the direction sought with a large enough effect; inconclusive = small, poorly fitted or top-dose-only effect, or another doubt; inactive = no such curve, though single readings can be large; an effect the other way counts as inactive or inconclusive.

SMILES	WRN helicase inh	Pol eta inh-1	Pol iota inh	FEN1 inh	Pol kappa inh-1	POLB inh	Pol kappa inh-2	others
C/C=C/COC(=O)c1[nH]c2c(c1C)C(=O)CC(c1ccco1)C2 (stereo unspecified)	u	22µM*	u	-3%	79µM*	22µM*	x	Pol eta inh-2=u
O=C(COC(=O)c1ccc(Br)o1)NCCc1ccccc1	8%	-11%	23%	-3%	-9%	-5%	x
O=C1C2C3C=CC(CC3)C2C(=O)N1/N=C/c1ccc(O)cc1 (stereo unspecified)	1%	4%	4%	-3%	-2%	22%	x
O=C(COC(=O)Cc1ccc(S(=O)(=O)N2CCOCC2)s1)NCCc1ccccc1	u	79µM*	u	1%	u	22µM*	x	Pol eta inh-2=u
CN[C@@H]1[C@H](O[C@@H]2O[C@H](C)[C@@](O)(CO)[C@H]2O[C@H]2[C@H](O)[C@H](O)[C@H](N=C(N)N)[C@@H](O)[C@@H]2N=C(N)N)O[C@@H](CO)[C@H](O)[C@H]1O	x	x	x	x	-4%[60.1 µM]	x	x
O=C1CCCC2=C1C1(CCCC1)N=C(Nc1nc3ccccc3o1)N2	x	x	x	x	x	1%	x	HEK293 tox=-1%
CC1=NN(c2nc(-c3ccc(F)cc3)cs2)C(=O)C1	-17%	-3%	u	11%	-24%	0%	x
O=C(N/N=C/C=C/c1ccc2c(c1)OCO2)c1ccc([N+](=O)[O-])cc1	-13%	4%	18%	0%	-15%	2%	x
COC(=O)/C(C#N)=C/c1ccc(-c2ccc(S(N)(=O)=O)cc2)o1	-20%	-5%	37%	-4%	-16%	-19%	x
CCOC(=O)N1CCN(C(=O)Cn2ncc3ccccc32)CC1	-20%[57.1 µM]	u	u	-17%	u	20µM*	x	Pol eta inh-2=u
O=C(O)c1cccc(N/N=C/C2=C(Cl)c3cc(Cl)ccc3SC2)c1	-17%	50µM*	u	-10%	-19%	u	u	Pol eta inh-2=u
Cc1cc(NS(=O)(=O)c2ccc(NC(=O)c3cc4c(=O)n5ccccc5nc4s3)cc2)nc(C)n1	u	20µM*	50µM*	-26%	89µM*	u	x	Pol eta inh-2=60*
Cc1c(C(=O)O)sc2nc3n(c(=O)c12)CCC3	-30%	7.9µM*	11µM*	-8%	u	18µM*	x	Pol eta inh-2=60*
Nc1nc(-c2nn(Cc3ccccc3F)c3ncccc23)ncc1C1CC1	x	x	x	x	12%[60.1 µM]	x	x
S=C1Cc2ccccc2N1	6%	25µM*	10µM*	u	-23%	1%	x	GALK inh confirm=27µM*;GALK redox cs=7.5µM*;HEK293 tox=0%
